# Most compounds without a hit are left out; they make up all but 11% or so of the library.
# HEK cytotox – kills HEK 293 cells. AID 1345083. HEK 293 viability, ATP luminescence (CellTiter-Glo), 48-72 h. Potency, µM (titrated, usually from 115 µM), for the others: at the top dose activity change, negative = cytotoxicity, usual class: inhibitors. 6.6% of 94,000 active; also: nearly all actives have a fitted effect of over 60% in size
#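 CellTiter-Glo luminescence (cellular ATP) was read after 48 or 72 hr of compound exposure at 37 degree Celsius. Cells were HEK 293 plated at 250 cells/well.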
# NIH3T3 tox – kills NIH 3T3 cells. 4.3% of 94,000 active. NIH 3T3 viability, CellTiter-Glo ATP luminescence, 48-72 h. AID 1345082. Potency, µM (top dose mostly 96.7 µM), inactives show at the top dose activity change, negative = cytotoxicity, usual class: inhibitors; also: nearly all actives have a fitted effect of over 55% in size
#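 Cytotoxicity was measured by CellTiter-Glo ATP luminescence after 48 or 72 h compound exposure at 37 °C. Mouse NIH 3T3 fibroblasts were seeded at 400 cells/well and dosed by 23 nL pin transfer.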
# Luciferase inh – blocks purified firefly luciferase enzyme activity. P08659. purified P. pyralis luciferase, luminescence, biochemical. Potency, µM (top dose mostly 115 µM), actives largely listed as inhibitors. 2.5% of 76,000 active. AID 1347043; also: nearly all actives have a fitted effect of over 65% in size
#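 Purified 10nM P. pyralis luciferase with 10uM D-luciferin and 10uM ATP in 50mM Tris acetate pH 7.5, 10mM Mg acetate, 0.01% Tween-20, 0.05% BSA. qHTS titration; luminescence read by CCD imager.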
# hNpr1 antagonist – antagonists of human natriuretic peptide receptor Npr1; P16066; HEK293 hNpr1 GloSensor cGMP, ANP-stimulated luminescence; Potency, µM (top dose mostly 46.3 µM), inactives show at the top dose activity change, negative = inhibition, hits mostly inhibitors; 1.6% of 76,000 active; AID 1347048; calls by dose curve; also: nearly all actives have a fitted effect of over 60% in size
#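 HEK293 cells stably expressing human Npr1 and cGMP GloSensor pGS-40F, loaded 2 h with 2% GloSensor reagent, given compound 30 min at room temperature. Luminescence read before and 20 min after 0.1 nM hNppA.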
# Active calls of the source: *; i = inactive; ? = inconclusive; nt = no result given; [ ] = remark or other dose. Unless noted, calls follow the shape of the dose curve; as a rule, active = well fitted curve in the direction sought with a large enough effect; inconclusive = small, poorly fitted or top-dose-only effect, or another doubt; inactive = no such curve, though single readings can be large; an effect the other way counts as inactive or inconclusive. % is scaled to controls: 0 for no effect and ±100 for the full control effect; potency is read from the fitted curve at half-maximal effect.
SMILES,HEK cytotox,NIH3T3 tox,Luciferase inh,hNpr1 antagonist
C#CCNC(=O)c1nc(-c2ccsc2)c2cnccn12,100µM*,-21%[138 µM],i,0%[70.6 µM]
O=C(NC1CN(c2ccnc3ccnn23)C1)c1ccc(F)cc1,?,-26%[138 µM],nt,nt
COc1ccnc(-c2nnc3ccc(N(C)Cc4ccccc4)nn23)c1,56µM*,?,i,-10%[70.6 µM]
O=C(C1CCCC1)N1CCN(c2nccc(Nc3ccccc3Cl)n2)CC1,?,14µM*,nt,nt
COc1cccc(NC(=O)N(C[C@H]2O[C@H](Cc3cc(-c4ccccc4)on3)CC[C@@H]2O)C(=O)Nc2cccc(OC)c2)c1,?,?,i,-1%
Cc1noc(C2CC3(CCN(C(=O)CC(C)C)CC3)CN2C)n1 (centres undefined),-4%,5%,nt,nt
COc1ccccc1Nc1ccnc(N2CCCC(C(=O)NCCCc3ccccc3)C2)n1 (centres undefined),50µM*,?,nt,nt
COc1ccc(CNC(=O)c2cc(-c3ccc([S+](C)(=O)[O-])cc3)nc3c2cnn3C)cc1,0%,-3%,nt,nt
CC1CCC(NC(=O)c2cc3n(n2)CC(c2ccc4c(c2)OCO4)OC3)CC1 (centres undefined),22µM*,?,i,-9%
CN(C)c1cccc(-c2cnc(Nc3ccc4c(c3)OCCO4)c3c2CCO3)c1,?,-23%[138 µM],3.5µM*,?
COc1cccc(-c2ccc(CN3CCCC(NC(=O)c4ccc(C(F)(F)F)cc4)C3)cc2)c1 (centres undefined),-33%,-24%,nt,nt
COC(=O)c1ccc2nc(C[C@@H]3C[C@@H](C(C)C)[C@H](CN(C)C)C=C3C)[nH]c2c1,?,71µM*,i,-12%[70.6 µM]
C[C@H]1CCCN1C(=O)c1nnc(COc2ccccc2)n1-c1ccccc1,?,89µM*,i,-13%[70.6 µM]
CN1C[C@H](C(=O)N2CCN(c3ccccn3)CC2)C[C@H]1c1cccc(C(F)(F)F)c1,89µM*,?,i,-28%[70.6 µM]
Cc1noc2c(NC3CCOCC3)cc(-c3cccc(C(F)(F)F)c3)nc12,?,?,i,-4%[70.6 µM]
Cc1noc2c(-c3cccc(O)c3)cc(-c3ccccc3)nc12,50µM*,28µM*,i,-2%[70.6 µM]
COc1ccc(CC(=O)NC2CCN(c3nccc(Nc4ccc(OC)cc4)n3)CC2)cc1,40µM*,35µM*,nt,nt
CCCC1=Nc2cc(C(=O)NCCc3ccc(OC)c(OC)c3)ccc2Sc2ccc(C)cc21,?,?,i,-12%
CCC1=C(C(=O)OC)C(c2ccccc2OC)N2C(CC(=O)N3CCCC3)=CSC2=N1 (centres undefined),-27%,-15%,i,-26%
COc1ccccc1-c1cccc(C(=O)N2CCC[C@H]2C(=O)N2CCCCC2)c1,-9%,-10%,nt,nt
CN1Cc2ccc(NCc3ccccc3)nc2C(C)(C(=O)NCc2cccs2)C1 (centres undefined),?,79µM*,i,-19%[70.6 µM]
CC(=O)Nc1ccc(NC(=O)CN2C(=O)NC(c3ccc(C)cc3)C3=C2COC3=O)cc1 (centres undefined),-7%,-21%,?,-10%
COc1ccc(-c2ccnc3nc(CCc4ccccc4)nn23)c(F)c1,?,?,i,5%
CC(=O)NC1(C)CCCN(Cc2cc(-c3cccc(N(C)C)c3)cs2)C1 (centres undefined),63µM*,?,71µM*,-1%[70.6 µM]
O=C(NC1CC1)[C@@H]1C[C@H](Oc2cccnc2)CN1C(=O)c1cc2ccccc2[nH]1,i,-8%,nt,nt
Cc1cccc(S(=O)(=O)N2CCCC(Cn3c(C4CC4)nc4cccnc43)C2)c1 (centres undefined),35µM*,?,i,-15%
O=C(Cc1ccccc1)N1CCC(Oc2cnc3c(ccn3-c3cncnc3)c2)CC1,56µM*,?,i,-14%[70.6 µM]
CCOC(=O)c1ccc(NC(=O)Cn2c(=O)n(CC)c(=O)c3c2cc(C)n3C)cc1,?,?,i,-1%
COc1ccc(-c2cc(N3CCC(NC(=O)Cc4cccc(OC)c4)CC3)n[nH]2)cc1,?,?,i,-7%
COc1cccc(N2C(=O)NC(=NC3CCCCC3)C23CCCN(Cc2cccnc2)C3)c1 (centres undefined),-17%,?,nt,nt

# High-throughput results (PubChem BioAssay)
